The whole screen tested about 48,000 compounds, of which about 13,000 (27%) showed an effect of 50% or more. Some of the results follow.
The compounds below were run on Wolbachia pipientis (assay: Anti-Wolbachia Cell-Based Screen). Conditions: 5 µM.
Format: functional
Design: scale not given: in the data most compounds retested in dose-response had high values

Row | SMILES | Percent Effect [%]
1 | CCC(C)NC(=O)c1coc(COc2cccc(F)c2)n1 (stereo not given) | -23.89
2 | CC(C)(C)NC(=O)Cn1cc(C(N)=O)c(-c2ccccc2)n1 | 6.588
3 | COC(=O)CC(NC(=O)c1cccc(N2CCCC2=O)c1)c1cccs1 (stereo not given) | 6.294
4 | CSc1nccn1-c1cccc(C(=O)NCc2nnc(C)n2C)c1 | 4.938
5 | CCc1nnc2n1CCN(C(=O)C(OC)c1ccccc1)C2 (stereo not given) | -1.714
6 | CNC(=O)[C@@H]1[C@@H](c2ccccc2)CN2CCN(Cc3ccco3)C[C@H]12 | 101.4
7 | Cc1ccc(-c2nc(CSCCC(=O)NC(N)=O)co2)cc1 | 98.78
8 | CC(Oc1ccccc1C(F)(F)F)C(=O)NS(=O)(=O)C(C)C (stereo not given) | -1.095
9 | Cc1cc(F)ccc1NCC(=O)NCC(F)(F)F | 8.632
10 | CN(C1CCCC1)C(C)(C)C(=O)NCCS(C)(=O)=O | 3.461
11 | CCN1CCN(C(=O)c2cccc(CN3CCOCC3)c2)CC1 | 97.52
12 | CN(C)CCn1cc(NC(=O)NC(C)(C)c2nccs2)cn1 | -14.78
13 | CCc1nc(CN(C)C2CCN(Cc3ccc(C#N)cc3F)C2)no1 (stereo not given) | 1.706
14 | Cn1cccc1CNCc1nnc2n1CCCC2C(F)(F)F (stereo not given) | -16.29
15 | CC(C)[C@H](NC(=O)NC1CCS(=O)(=O)C1)C(=O)NCc1ccccc1Cl (stereo not given in full) | -0.7444
16 | Cc1cc(C)c(CNC(=O)N2CCC(N3CCNC3=O)CC2)c(=O)[nH]1 | -7.993
17 | Cc1nccn1C1CCCN(C(=O)c2cccc(OCC(N)=O)c2)C1 (stereo not given) | 92.13
18 | COCc1cc(C[C@@H]2CC[C@H](O)[C@@H](CN(CC(C)C)CC(C)C)O2)no1 | -3.447
19 | Cn1cc(CN2CC3(CCN(C(=O)c4ccoc4)C3)C2)cn1 | 3.005
20 | Cc1ccc(N2CCCC(NCc3ccc(-n4ccnc4)cc3)C2)nn1 (stereo not given) | 9.457
21 | CCN(C)C[C@@H]1CN(Cc2cnc3c(S(C)(=O)=O)cnn3c2)C[C@@H]1CO | -15.72
22 | FC(F)(F)c1n[nH]c2c1CN(CCc1ccccn1)CC2 | -4.323
23 | CCC(C)(NCC(=O)Nc1nc(C)cs1)c1nc(C)cs1 (stereo not given) | -9.944
24 | NC(=O)CCn1cc(CNCc2csc(N)n2)c2ccccc21 | -0.3339
25 | Cc1noc(CNc2cc3c(cc2Cl)OCCCO3)n1 | 2.534

Row | SMILES | Percent Effect [%]
26 | Fc1cnc(N2CCO[C@H]3[C@H](OCC4CCOCC4)CC[C@@H]32)nc1.O=C(O)C(F)(F)F | 113.1
27 | CCc1nccn1-c1cncc(C2CCCN2Cc2ccc(F)cc2)n1 (stereo not given) | -3.137
28 | CC(C)CNC(=O)NC(=O)CNc1ccccc1SCC(C)C#N (stereo not given) | 9.026
29 | Cc1nc(N2CCN(C)CC2)ncc1C(=O)N1CCN(C)CC1 | 120.1
30 | Cc1nc(NC2CCN(S(=O)(=O)c3ccccc3)CC2)[nH]c(=O)c1C | 93.81
31 | Cc1nc(N2CCC(C(O)c3nccn3C)CC2)c2nc(C)oc2n1 (stereo not given) | 6.999
32 | CSC1=Nc2c(cnn2-c2ccc(Cl)cc2)C2=NCCCN12 | 101
33 | COCCCN1CCC(c2nc3c([nH]2)CC(C)(C)CNC3=O)C1 (stereo not given) | -5.99
34 | Cc1[nH]nc(CCC(=O)N2CCOC(CCc3ccccc3)C2)c1C (stereo not given) | -1.139
35 | CSC(C)CCN1CCC(n2cc(C3CCCCC3)nn2)CC1 (stereo not given) | -13.53
36 | O=C([C@@H]1CCCO1)N1CCOCC2(CCN(Cc3cccnc3)C2)C1 (stereo not given in full) | 95.11
37 | CCc1ccc(CN2CC[C@H]3[C@H]2CC(=O)N3Cc2cccc(C)n2)o1.O=C(O)C(F)(F)F.O=C(O)C(F)(F)F | 105.5
38 | COCCc1noc(CN2CCCc3cccc(OC)c32)n1 | 0.4274
39 | CCn1ccnc1-c1nccn1-c1ccccc1CN1CCOCC1 | -5.226
40 | N#CCSCC(=O)NCC1CCCCC1 | 102.7
41 | O=C(C1CCCN1S(=O)(=O)C1CCCC1)N1CCSCC1 (stereo not given) | -23.1
42 | CO[C@@H]1CC[C@@H](NS(=O)(=O)c2cn(C)nc2C)[C@H]1O | 86.74
43 | Cc1cnn(C(C)C(=O)NCC2CCN(c3cnn(C)c(=O)c3)CC2)c1 (stereo not given) | -4.842
44 | COc1ccccc1Nc1nc2c(s1)C(=O)CN(C(=O)CC(C)C)C2 | 106.8
45 | CCC(=O)N1CC[C@@H]2[C@H](CC1)N(Cc1cccc(C)n1)CCS2(=O)=O.O=C(O)C(F)(F)F | -0.9694
46 | Cn1cc(C[C@H]2[C@H](N3CCOCC3)CCN2c2ncc(F)cn2)cn1.O=C(O)C(F)(F)F | -13.6
47 | CN1CCN(C)C2(CCN(Cc3ccc(C4CCCO4)s3)CC2)C1 (stereo not given) | -8.087
48 | Cc1cccc(NC(=O)CCNCc2c(C)nn(C)c2N(C)C)n1 | -6.985
49 | Cc1cccc(N(CCC(N)=O)C(=O)c2cnccn2)c1 | -11.19
50 | O=C(N1CCCO1)[C@@]12CCO[C@@H]1CCN(C1CCCCC1)C2.O=C(O)C(F)(F)F | 6.239

Row | SMILES | Percent Effect [%]
51 | O=C(C1CCOCC1)N1C[C@@H]2CN(Cc3ccsc3)CCO[C@@H]2C1.O=C(O)C(F)(F)F | 4.767
52 | Cc1nn(C)c(C)c1C1CCCN1C(=O)CCNc1ncccn1 (stereo not given) | 2.112
53 | O=C(Nc1ccnc2ccnn12)c1ccc(NC2CC2)nc1 | -6.003
54 | Cc1nc(N2CCC3(CCCN(CC4CC4)C3=O)C2)c2sccc2n1 (stereo not given) | -31.46
55 | CN(CCCNS(=O)(=O)N1CCC2(CC1)OCCO2)c1ccccc1 | 15.24
56 | Cc1ccc(N2C(=O)N[C@@H]3CCN(C(=O)C4CC4)[C@@H]3C2=O)cc1 | 11.16
57 | Cc1cnn(CC(C)NCc2cc(=O)n3ccccc3n2)c1 (stereo not given) | 4.155
58 | Cn1cc(C2CC3(CCN(C(=O)c4cccs4)CC3)NC2=O)cn1 (stereo not given) | 3.208
59 | Cc1ccccc1C1(C(=O)N2CCOC(C)C2)CCOCC1 (stereo not given) | -22.89
60 | CN1C[C@@H](F)[C@@H](OCc2nc3ccccc3n2C)C1 | 6.816
61 | NS(=O)(=O)c1cnn(-c2ccc(NC(=O)CC3CCCC3)cn2)c1 | 31.03
62 | c1cnc(NCCCOC2CCOCC2)nc1 | 1.156
63 | CCS(=O)(=O)NCC1CCN(c2cnccn2)CC1 | 106
64 | COc1c(CNCc2ccccc2-n2ccnc2)c(C)nn1C | -0.9457
65 | CSCCN(C)Cc1ccc(F)cc1C#N | -7.692
66 | CC(O)CN1CCC(CNCc2c[nH]nc2C(C)(C)C)CC1 (stereo not given) | -0.09307
67 | Cn1ncc2cnn(CC(O)COc3cccc4[nH]ccc34)c2c1=O (stereo not given) | 26.41
68 | Cc1cc2n(n1)CC(CNC1CCN(C3CC3)CC1)CN2 (stereo not given) | -6.962
69 | CCOCC1CN(Cc2cc(C)on2)Cc2cn(C)nc21 (stereo not given) | -1.224
70 | CCN(CC)c1ccc(CNC(=O)c2cnccn2)cn1 | 2.528
71 | Cn1c(C(F)(F)F)nn(CCNC(=O)c2ccccn2)c1=O | -5.949
72 | Cc1n[nH]c(C)c1NC(=O)CN1CCn2c(nnc2C(C)C)C1 | -1.446
73 | CCCS(=O)(=O)N1CCOC2(CCCN(c3ncc(F)cn3)C2)C1 (stereo not given) | -2.367
74 | Cc1cc(=O)n2nc(Oc3cc(Cl)cc(Cl)c3)sc2n1 | 108.5
75 | O=C(O)C1(Cc2ccc(F)cc2F)CCCN(Cc2ccccn2)C1 (stereo not given) | -12.03

Row | SMILES | Percent Effect [%]
76 | Cn1cc(CN2CCC(F)(F)C3(CCN(c4cccnc4)C3)C2)cn1.O=C(O)C(F)(F)F.O=C(O)C(F)(F)F (stereo not given) | 116.7
77 | FC(F)(F)CN1CCC(CNc2nc3ccccc3o2)C1 (stereo not given) | 19.02
78 | Cc1cnn(CCNCC(=O)NC(C)c2ccc3c(c2)OCCO3)c1 (stereo not given) | 97.89
79 | COc1ccc(CN(Cc2ccccn2)Cc2cncn2C)cc1.O=C(O)CC(O)(CC(=O)O)C(=O)O | 130.6
80 | CC(=O)N1CCc2c(nc(-c3ccccn3)nc2N(C)CC(O)CO)C1 (stereo not given) | 1.269
81 | CCOC(=O)N1CC(=O)N(CCc2ccccc2)CC(O)C1 (stereo not given) | 123.2
82 | Cl.NCC(=O)N1CCC(c2ccnc(Nc3cc(C(F)(F)F)ccn3)n2)C1 (stereo not given) | 119.4
83 | CN1CC(=O)N(c2cnn(C)c2)CC12CCN(C(=O)c1ccsc1)C2.O=C(O)C(F)(F)F (stereo not given) | -13.31
84 | O=C(CN1C[C@H]2C[C@H](OCc3ccccc3)C[C@H]2C1)N1CCOCC1 | 120.8
85 | Cc1cc(C(=O)NCCN2CCCCC2C)nn1C(C)(C)C (stereo not given) | 107.2
86 | COCc1noc(CN2CCC3(CC2)[C@H](O)C[C@@H]3OC)n1 | 101.4
87 | CN(Cc1nnc(C2CC2)n1C)C1CCN(Cc2ccon2)C1 (stereo not given) | -8.64
88 | C=C(C)COc1ccc(C(=O)NCC2CC(CC)=NO2)cc1 (stereo not given) | 5.055
89 | Cc1cccc(C(C(=O)NCCCc2nnc3ccccn23)N(C)C)c1 (stereo not given) | -0.5328
90 | Cc1cc(C)c2ncn(CCC(C)O)c(=O)c2c1 (stereo not given) | -16.19
91 | CN(Cc1ccco1)[C@@H]1CN(Cc2ccc(F)cc2)C[C@@H]2CCCO[C@@H]21.O=C(O)C(F)(F)F.O=C(O)C(F)(F)F | 20.99
92 | CN(C)S(=O)(=O)N1CCC2(COCc3cnc(-c4ccccc4)nc32)C1 (stereo not given) | 7.187
93 | O=C(NC1CC1)N1CC[C@@H](O)[C@@H]1Cc1ccccc1 | 101.4
94 | Cc1nc(CN2CCCN(C(=O)C3(C#N)CCCCC3)CC2)cs1 | -0.8463
95 | O=C1COC2(COCCN(c3cnccn3)C2)CN1c1cccc(F)c1 (stereo not given) | -3.492
96 | Cc1nc(CN2CC(CO)Oc3ccccc32)sc1C (stereo not given) | -1.227
97 | CC(C)C(=O)N1CCCC12CCCN(C(=O)c1ccno1)C2 (stereo not given) | -3.277
98 | CSc1ccc(CNc2ccccc2CN2CCC(O)CC2)cc1 | -4.512
99 | O=C(NCCOc1ncc(Cl)cc1Cl)NCc1ccncc1 | -21.42
100 | CC(C)NC(=O)c1cc2c(s1)CCN2c1ncccn1 | 92.76

Source: ChEMBL document CHEMBL3988442, “University of Dundee, Small-Polar-MMV Screening Library” (2021)
